PubChem BioAssay (Tox21)
“And” between values parts separate entries of the source, which are not always exact repeats. Identical values can stand only once. Results filed as inconclusive are left out. A structure can be active in one record and inactive in another. The source made the active and inactive calls. Unless noted, calls follow the shape of the dose curve; as a rule, active = well fitted curve in the direction sought with a large enough effect in the repeat runs; inconclusive = weak or mixed curves; inactive = no such curve, though single readings can be large; an effect the other way counts as inactive or inconclusive.

Legend:
[1] = qHTS assay to identify small molecule antagonists of the glucocorticoid receptor (GR) signaling pathway - cell viability counter screen (AID 720693); also: nearly all actives have a fitted effect of over 55% in size; also: potency is read from the fitted curve at half-maximal effect
[2] = qHTS assay for identifying genotoxic compounds that show differential cytotoxicity against isogenic chicken DT40 cell lines with known DNA damage response pathways - wild type cell line (AID 743012); also: nearly all actives have a fitted effect of over 60% in size; also: potency is read from the fitted curve at half-maximal effect
Procedure, shortened: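 300 wt DT40 cells/well; cpd (DMSO) pintool-transferred after ~0.5 h at 37 C/5% CO2; 40 h incubation; CellTiter-Glo added, 30 min RT; luminescence read.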

[3] = qHTS assay for identifying genotoxic compounds that show differential cytotoxicity against isogenic chicken DT40 cell lines with known DNA damage response pathways - Rev3 mutant cell line (AID 743014); also: nearly all actives have a fitted effect of over 55% in size; also: potency is read from the fitted curve at half-maximal effect
[4] = qHTS assay for identifying genotoxic compounds that show differential cytotoxicity against isogenic chicken DT40 cell lines with known DNA damage response pathways - Rad54/Ku70 mutant cell line (AID 743015); also: nearly all actives have a fitted effect of over 60% in size; also: potency is read from the fitted curve at half-maximal effect
[5] = qHTS assay to identify small molecule antagonists of the androgen receptor (AR) signaling pathway - cell viability counter screen (AID 743033; also: nearly all actives have a fitted effect of over 45% in size; also: potency is read from the fitted curve at half-maximal effect)
[6] = target: Androgen receptor (Homo sapiens) (UniProt P10275); test: qHTS assay to identify small molecule antagonists of the androgen receptor (AR) signaling pathway (AID 743035; active = well fitted inhibition curve with a large enough effect in the signal ratio in the repeat runs, not every such curve was filed as active; the % refers to the signal ratio; also: potency is read from the fitted curve at half-maximal effect)
Procedure, shortened: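 In this cell-based reporter screen, compounds were tested in concentration series against R1881-activated HEK293 cells expressing beta-lactamase under UAS control; after 16 h at 37C, FRET substrate was added and fluorescence read 2 h later.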

[7] = target: Androgen receptor (Homo sapiens) (UniProt P10275); test: qHTS assay to identify small molecule agonists of the androgen receptor (AR) signaling pathway (AID 743036; active = well fitted activation curve with a large enough effect in the signal ratio in the repeat runs, with a control signal flat, not every such curve was filed as active; the % refers to the signal ratio; also: potency is read from the fitted curve at half-maximal effect)
Procedure, shortened: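 In this Tox21 qHTS, 2,000 HEK293 AR-bla cells per well were incubated with compounds for 16 h at 37C and 5% CO2. Fluorescence intensity was recorded 2 h after adding LiveBLAzer B/G FRET substrate at room temperature.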

[8] = target: Androgen receptor (Homo sapiens) (UniProt P10275); test: qHTS assay to identify small molecule agonists of the androgen receptor (AR) signaling pathway using the MDA cell line (AID 743040; also: nearly all actives have a fitted effect of over 20% in size); details: MDA-kb2 AR-luc cells, MMTV luciferase, 16 h; activity change: at 70.3 µM (top of the series), stronger effect = higher value
Procedure, shortened: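 Testing was done with the MDA-kb2 AR-luc line, a human breast carcinoma stably transfected with MMTV-luciferase containing AR and GR response elements. Cells were exposed 16 h at 37C before ONE-Glo luminescence detection.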

[9] = qHTS assay to identify small molecule antagonists of the androgen receptor (AR) signaling pathway using the MDA cell line - cell viability counter screen (AID 743041; also: nearly all actives have a fitted effect of over 45% in size; also: potency is read from the fitted curve at half-maximal effect)
Procedure, shortened: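 Compound exposure lasted 16 h at 37C in MDA-kb2 AR-luc cells stimulated with R1881. Protease-based CellTiter-Fluor reagent was applied for the final 30 min and fluorescence measured.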

[10] = target: Androgen receptor (Homo sapiens) (UniProt P10275); test: qHTS assay to identify small molecule antagonists of the androgen receptor (AR) signaling pathway using the MDA cell line (AID 743042; also: nearly all actives have a fitted effect of over 55% in size; also: potency is read from the fitted curve at half-maximal effect)
Procedure, shortened: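 MDA-kb2 breast carcinoma cells carrying MMTV-luciferase (AR/GR responsive) were co-treated with compounds and the agonist R1881 for 16 h at 37C. Inhibition read as ONE-Glo luminescence; CellTiter-Fluor fluorescence measured in parallel for cytotoxicity.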

Measured: Potency

Chain of Androgen receptor (Homo sapiens) (P10275 whole entry, looked up): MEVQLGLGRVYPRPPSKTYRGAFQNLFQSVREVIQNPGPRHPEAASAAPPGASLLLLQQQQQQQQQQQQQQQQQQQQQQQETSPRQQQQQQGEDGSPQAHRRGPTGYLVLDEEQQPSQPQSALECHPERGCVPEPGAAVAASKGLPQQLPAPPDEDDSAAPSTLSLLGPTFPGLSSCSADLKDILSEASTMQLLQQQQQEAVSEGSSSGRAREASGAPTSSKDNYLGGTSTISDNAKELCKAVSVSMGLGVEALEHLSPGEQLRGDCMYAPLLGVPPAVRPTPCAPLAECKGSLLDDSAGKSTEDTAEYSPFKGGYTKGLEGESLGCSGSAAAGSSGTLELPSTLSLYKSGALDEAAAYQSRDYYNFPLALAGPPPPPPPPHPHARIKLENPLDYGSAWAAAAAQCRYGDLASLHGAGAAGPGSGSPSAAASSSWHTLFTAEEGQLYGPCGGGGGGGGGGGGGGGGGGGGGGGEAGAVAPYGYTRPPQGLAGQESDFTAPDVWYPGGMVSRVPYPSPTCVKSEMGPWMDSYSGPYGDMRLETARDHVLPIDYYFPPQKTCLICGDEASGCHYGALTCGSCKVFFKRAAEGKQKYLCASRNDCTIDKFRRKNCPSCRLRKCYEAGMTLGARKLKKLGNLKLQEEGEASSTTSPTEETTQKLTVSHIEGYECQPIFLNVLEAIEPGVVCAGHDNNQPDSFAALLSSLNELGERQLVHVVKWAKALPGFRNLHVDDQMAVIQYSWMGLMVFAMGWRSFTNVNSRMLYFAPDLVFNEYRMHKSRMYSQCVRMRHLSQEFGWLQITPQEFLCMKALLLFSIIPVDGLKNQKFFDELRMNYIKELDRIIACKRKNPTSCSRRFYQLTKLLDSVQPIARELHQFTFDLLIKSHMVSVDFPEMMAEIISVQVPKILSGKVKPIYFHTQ

CCCN(CCC)c1c([N+](=O)[O-])cc(C(C)C)cc1[N+](=O)[O-]
inactive and 54.5 µM (active): [4]
inactive and 61.1 µM (active): [2]
inactive: [1] | [3] | [5]

CCN(C(C)=O)c1cccc(-c2ccnc3c(C#N)cnn23)c1
inactive: [1] | [2] | [3] | [4] | [5]

O=C1c2ccccc2C(=O)N1SC(Cl)(Cl)Cl
active: [1] 17.1 µM and 13.8 µM | [2] 603 nM and 154 nM | [3] 67.6 nM and 109 nM | [4] 135 nM and 154 nM | [5] 2.71 µM and 3.09 µM

O=CC=O
inactive: [1] | [2] | [4] | [5] | [6] | [7] | [8] | [9] | [10]
inactive and 49.9 µM (active): [3]

C=CCSSCC=C
inactive: [1] | [2] | [3] | [4] | [5]

CCC1(C2=NCCN2)Cc2ccccc2O1 (stereo not drawn)
active: [2] 5.31 µM | [3] 5.31 µM | [4] 6.68 µM | [6] 19 µM | [7] 23.9 µM
inactive: [1] | [5] | [8] | [9] | [10]

C=CCOCC1CO1 (stereo not drawn)
inactive: [1] | [2] | [3] | [4] | [5]

ClCc1ccccc1Cl
inactive: [1] | [2] | [3] | [4] | [5] | [6] | [8] | [9] | [10]

C[CH2][Hg][S]c1ccccc1C(=O)O
active: [1] 7.56 µM and 6.16 µM | [2] 376 nM and 172 nM | [3] 596 nM and 137 nM | [4] 266 nM and 109 nM | [5] 10.7 µM and 4.9 µM | [6] 9.52 µM and 3.09 µM | [9] 9.87 µM and 8.63 µM | [10] 9.44 µM and 7.7 µM
inactive: [8]

CCC1(CC)C(=O)NC(=O)NC1=O
inactive: [1] | [2] | [3] | [4] | [5]

Cc1nc(N(C)C)nc(OC(=O)N(C)C)c1C
inactive: [1] | [2] | [3] | [4] | [5] | [9]

CCCSP(=S)(OCC)Oc1ccc(SC)cc1 (stereo not drawn)
active: [2] 43.3 µM | [3] 15.4 µM | [4] 27.3 µM
inactive: [1] | [5] | [9]

C1CS1
inactive: [1] | [2] | [3] | [4] | [5] | [9]

CCCCC#N
inactive: [1] | [2] | [3] | [4] | [5] | [9]

CC(C)(c1ccccc1)c1cc(-n2nc3ccccc3n2)c(O)c(C(C)(C)c2ccccc2)c1
inactive: [1] | [2] | [3] | [4] | [5] | [9]

COC1=CC(=O)O[C@@H](/C=C/c2ccc3c(c2)OCO3)C1
inactive: [1] | [2] | [3] | [4] | [5] | [9]

O=C=NC1CCCCC1
inactive: [1] | [2] | [3] | [4] | [5] | [9]

CC(C)[C@@H](C(=O)O[C@@H](C#N)c1cccc(Oc2ccccc2)c1)c1ccc(Cl)cc1
inactive and 54.5 µM (active): [3]
active: [4] 30.6 µM
inactive: [1] | [2] | [5] | [9]

SCc1ccccc1
inactive: [1] | [2] | [3] | [4] | [5] | [9]

CC(C)CCON=O
inactive: [1] | [2] | [3] | [4] | [5] | [9]

c1ccc2c(c1)-c1cccc3cccc-2c13
inactive: [1] | [2] | [4] | [5] | [9]
inactive and 61.1 µM (active): [3]

N#CC1(N=NC2(C#N)CCCCC2)CCCCC1
inactive: [1] | [2] | [3] | [4] | [5] | [9]

OCCCl
inactive: [1] | [2] | [3] | [4] | [5] | [9]

COc1cc(CC(C)N)c(OC)cc1Br (stereo not drawn)
active: [2] 11.2 µM and 29.8 µM | [3] 15.9 µM | [4] 15.9 µM
inactive: [1] | [5] | [9]

CC(O)CN1CCN(CC(=O)[O-])CCN(CC(=O)[O-])CCN(CC(=O)[O-])CC1.[Gd+3] (stereo not drawn)
inactive: [1] | [2] | [3] | [4] | [5] | [9]

CC(C)(C)CC(C)(C)c1ccc(O)cc1
active: [1] 24.5 µM | [2] 23.7 µM and 12.2 µM | [3] 11.9 µM and 19.3 µM | [4] 27.3 µM
inactive: [5] | [8] | [10]

Clc1ccc(Cl)c(Cl)c1
inactive: [1] | [2] | [3] | [4] | [5] | [9]

CCCC(C)(COC(N)=O)COC(=O)NC(C)C (stereo not drawn)
inactive: [1] | [2] | [3] | [4] | [5] | [9]

Oc1cccc(Cl)c1
inactive: [1] | [2] | [3] | [4] | [5] | [9]
